Where “and” joins values, the source holds several entries; their conditions need not be identical. Identical values can stand only once. Inconclusive results are not listed. Some compounds were tested as several samples or in several runs, with calls that do not always agree. Calls of active or inactive are those of the source. Rule for the calls: active = hit-call score of the fitted dose curve at least 0.9, where 1 is the maximum; inconclusive = response in the unintended direction; inactive = score below 0.9.

The nature of assay [1]: TOX21_p53_BLA_p4_viability: Viability Assessment in the Tox21 HCT-116 p53 Agonism Beta-lactamase Assay, Phase 4 (AID 2283597).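 Note: hits lower the luminescence signal meaning cytotoxicity.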 A digest of the protocol: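 Following a 16 h exposure at 37C, the treated HCT116 wells were first read for the FRET ratio. They were then lysed with CellTiter-Glo, and ATP luminescence was recorded after 30 min at room temperature.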
Assay [2] is described as follows: TOX21_p53_BLA_p5_viability: Viability Assessment in the Tox21 HCT-116 p53 Agonism Beta-lactamase Assay, Phase 5 (AID 2283600). The method, boiled down:
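After the 460/530 nm beta-lactamase measurement, the wells received an ATP-detection luciferase reagent; signal was read 30 min later at RT. Compound treatment lasted 16 h on cells pre-incubated 5 h post-seeding.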

Assay [3] has as its target Cellular tumor antigen p53 (Homo sapiens) (UniProt P04637). In words: TOX21_p53_BLA_p4_ratio: Tox21 HCT-116 p53 Agonism Beta-lactamase Assay, Ratio, Phase 4 (AID 2283601). A digest of the protocol: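 HCT-116 p53 beta-lactamase reporter cells (4000/well) preincubated 5 h, then compound (217-fold dilution of DMSO stock) for 16 h at 37C. CCF4-AM substrate added 2 h at room temperature; 460/530 nm emission ratio fitted upward versus DMSO.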

Assay [4] has the same target. Nature of the assay: TOX21_p53_BLA_p5_ratio: Tox21 HCT-116 p53 Agonism Beta-lactamase Assay, Ratio, Phase 5 (AID 2283599). The method, boiled down: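 HCT-116 p53-bla cells (4000/well) plated 5 h, dosed with compound (217-fold DMSO dilution) for 16 h at 37 C; CCF4-AM substrate 2 h at room temperature. Activity is the 460/530 nm emission ratio (405 nm excitation), fitted in gain-of-signal direction versus DMSO.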

Sequence of Cellular tumor antigen p53 (Homo sapiens) (P04637 whole entry, looked up): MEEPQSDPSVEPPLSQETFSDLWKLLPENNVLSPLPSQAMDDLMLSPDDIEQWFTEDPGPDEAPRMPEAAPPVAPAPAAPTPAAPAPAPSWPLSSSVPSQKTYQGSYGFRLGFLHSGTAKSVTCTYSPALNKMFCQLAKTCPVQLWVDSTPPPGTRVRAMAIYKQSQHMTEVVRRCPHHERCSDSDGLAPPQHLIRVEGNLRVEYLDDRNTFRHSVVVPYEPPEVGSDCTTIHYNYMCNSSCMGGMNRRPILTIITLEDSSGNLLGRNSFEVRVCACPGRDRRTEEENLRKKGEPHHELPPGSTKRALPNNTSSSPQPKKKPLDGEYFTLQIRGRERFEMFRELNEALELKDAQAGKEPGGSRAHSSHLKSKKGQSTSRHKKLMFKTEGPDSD

With `Nc1ccnc(=O)[nH]1`, the call in assay [1], in assay [2] and in assay [3] was inactive.

For `CCCCC(CC)COC(=O)/C=C/c1ccc(OC)cc1` (stereo not drawn), the result in assay [1] and in assay [2] was inactive.

With `CC1C(C)(C)C2=C(C(=O)CCC2)C1(C)C` (stereo not drawn), the result in assay [1] and in assay [2] was inactive.

Regarding `CC(=O)OCC=C(C)C`, the molecule was called inactive in assay [1], in assay [2] and in assay [3].

Turning to `CCCCOCCOC(=O)COc1ccc(Cl)cc1Cl`, the molecule was classed as inactive in assay [1] and in assay [2].

With `O=C(OCCc1ccccc1)c1ccccc1`, the molecule was classed as inactive in assay [1], in assay [4] and in assay [3].

For the molecule `CC(=O)CC(=O)Nc1ccccc1C`, the outcome in assay [4] and in assay [2] was inactive.

Regarding `CCCCCC[C@@H](O)C/C=C\CCCCCCCC(=O)OCC(O)CO` (stereo partly drawn), the molecule was classed as inactive in assay [1] and in assay [3].

Turning to `Cc1cc(C)n(CO)n1`, the result in assay [4], in assay [2] and in assay [3] was inactive.

The AC50 is the concentration at which the activity in the assay is half-maximal. `c1ccc(Nc2cccc3ccccc23)cc1`: the AC50 in assay [1] is 43.6 µM (active) and 82.6 µM (active); in assay [3] it was 74.3 µM (active). Besides, the call in assay [2] and in assay [3] was inactive.

Turning to `CCC(C)C(=O)OCCc1ccccc1` (stereo not drawn), the result in assay [4] and in assay [2] was inactive.

Turning to `COC(C=C(C)CCC=C(C)C)OC`, the result in assay [4], in assay [2] and in assay [3] was inactive.

Take `CCCCOCC(C)O` (stereo not drawn): the result in assay [4] and in assay [2] was inactive.

Consider `Cc1c(C(=O)c2c[nH]n(C)c2=O)ccc(S(C)(=O)=O)c1C1=NOCC1`, for which the result in assay [4], in assay [2] and in assay [3] was inactive.

On to `CC/C=C\CCOC(=O)c1ccccc1O`, for which the result in assay [4], in assay [2] and in assay [3] was inactive.

As to `CC1CCC(C(C)(C)S)C(=O)C1` (stereo not drawn), the result in assay [1] and in assay [3] was inactive.

Turning to `CC(CC=O)CC(C)(C)C` (stereo not drawn), the molecule was called inactive in assay [1] and in assay [3].

In the case of `CC1=NN(c2ccc(S(=O)(=O)O)cc2)C(=O)C1N=Nc1ccccc1` (stereo not drawn), the outcome in assay [1] and in assay [3] was inactive.

On to `N#Cc1ccc(C2CCCc3cncn32)cc1` (stereo not drawn), for which the outcome in assay [4], in assay [2] and in assay [3] was inactive.

These data come from PubChem BioAssay (EPA / NIEHS).
